This is part of a sample that, as a whole, favours compounds with a hit. Of some 79,000 tested, about 15% had one in any assay. No stated cut-off is given here; in the data, active means growth inhibition above about 70%; inactive means the rest.
How the values were obtained:
[1] = NCI Yeast Anticancer Drug Screen. Data for the rad50 strain (AID 155);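 further: 0% = growth of vehicle-only cultures of the same strain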; conditions: S. cerevisiae rad50 strain growth inhibition; at 50.0 µM; active compounds read high
In short: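 Cells are treated with compound, grown, and their growth is then scored against vehicle-only cultures of the same repair-deficient yeast strain.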

[2] = NCI Yeast Anticancer Drug Screen. Data for the mec2-1 strain (AID 157); conditions: S. cerevisiae mec2-1 strain, at 50.0 µM, active compounds read high
In short: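 Mutant yeast (mec2-1) grown with compound; growth inhibition relative to vehicle control reported.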

[3] = NCI Yeast Anticancer Drug Screen. Data for the sgs1 mgt1 strain (AID 161);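 further: 0% = growth of cultures given vehicle only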; conditions: S. cerevisiae sgs1 mgt1 strain, at 50.0 µM, active compounds read high
In short: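 Compounds are added to genetically altered yeast, and growth is compared with cultures given vehicle alone to give percent inhibition.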

[4] = NCI Yeast Anticancer Drug Screen. Data for the cln2 rad14 strain (AID 165);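 further: 0% = growth equal to vehicle treated cultures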; conditions: S. cerevisiae cln2 rad14 strain, at 50.0 µM, active compounds read high
In short: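 Readout is yeast growth inhibition versus vehicle-treated controls, using a strain with cln2 and rad14 alterations exposed to compound.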

[5] = NCI Yeast Anticancer Drug Screen. Data for the bub3 strain (AID 167); conditions: S. cerevisiae bub3 mutant strain, at 50.0 µM, active compounds read high
In short: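 Part of a panel of yeast mutants defective in DNA damage repair or cell cycle regulation. Each strain is grown with compound, and inhibition is calculated relative to solvent-treated cultures.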

[6] = NCI Yeast Anticancer Drug Screen. Data for the mlh1 rad18 strain (AID 175); conditions: S. cerevisiae mlh1 rad18 strain growth inhibition; at 50.0 µM; active compounds read high
In short: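 Genetically defined yeast (DNA repair-deficient) exposed to compounds; growth inhibition determined relative to vehicle.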

Measured: growth inhibition

CS(=O)(=O)OCCCCCCCCCCCC1C=CCC1 (configuration not stated)
inactive: [1] 10.3% | [2] -32.4% | [3] 5.15% | [4] 11.8% | [5] -8.25% | [6] 3.1%

NNc1ncnc2ccc(Cl)cc12
inactive: [1] 1.05% | [2] -9.15% | [3] 11.4% | [4] 1.05% | [5] 5.8% | [6] 6.5%

CCN(CC)CCCNc1c2c(nc3ccc(Cl)cc13)CCCC2
inactive: [1] -20.1% | [2] -9.35% | [3] 0.6% | [4] -8.1% | [5] -11.8% | [6] 2.75%

O=[N+]([O-])c1ccc(OCc2ccccc2)c(Cl)c1
inactive: [1] -4.2% | [2] 17.1% | [3] 25.9% | [4] -13.8% | [5] 46.3% | [6] 30.4%

CC(C)C(O)C(C)(C)CO (configuration not stated)
inactive: [1] 10.7% | [2] -15.2% | [3] 4.75% | [4] 2.3% | [5] 11.1% | [6] 32.6%

Cc1cc(S(=O)(=O)/N=C(/NN)Nc2ccc(Cl)cc2)c(S)cc1Cl
inactive: [1] 22.6% | [2] 8.15% | [3] 19.9% | [4] 3.8% | [5] 27.5% | [6] 29.9%

COc1ccc(C(=O)CCN(C)C)c2ccccc12
inactive: [1] -9.1% | [2] -19.8% | [3] -17.1% | [4] 9.7% | [5] -20.3% | [6] 17.5%

N#CCCCO
inactive: [1] -1.25% | [2] 11.6% | [3] 7.45% | [4] -4.55% | [5] 0.3% | [6] -11.8%

COC(=O)/C(C)=C/C=C/C(C)C(O)C(C)C1OC(CC(OC)OC)C(C)C(O)C1C (configuration not stated)
inactive: [1] 28.9% | [2] 22.2% | [3] 9.75% | [4] 2.65% | [5] 2.9% | [6] 19.9%

N#CC1=C(Nc2ccccc2)CCC1
inactive: [1] 5% | [2] -11.6% | [3] -0.8% | [4] -38.8% | [5] 2.25% | [6] -5.4%

CN(C)c1ccc(C(=O)O)cc1
inactive: [1] -0.75% | [2] 11.3% | [3] -20.4% | [4] -28.8% | [5] -17.6% | [6] -16.3%

CN(Cc1ccccc1)C(=O)NC1CCCCC1
inactive: [1] 2.3% | [2] 0.05% | [3] 4.8% | [4] -22.8% | [5] 3.4% | [6] 2.55%

CCOC(=O)N/N=C(\CC)NO
inactive: [1] 2.45% | [2] 1.35% | [3] -7.7% | [4] -7% | [5] 12.8% | [6] 5.7%

C/C(CCc1cccc([N+](=O)[O-])c1)=N\NC(N)=O
inactive: [1] -19.1% | [2] -10.5% | [3] -6.5% | [4] -1.95% | [5] 7.4% | [6] -29.5%

Brc1cccc(N=NN2CCCC2)c1
inactive: [1] 14.7% | [2] 25.4% | [3] 28.9% | [4] 9.6% | [5] 7.7% | [6] 47.1%

O=C(C1SCCCS1)N(O)c1ccccc1OCc1ccccc1
inactive: [1] -3.85% | [2] -37.6% | [3] -22.8% | [4] -14.5% | [5] 0.95% | [6] -19.8%

O=c1nc(-c2ccco2)sc(=O)[nH]1
inactive: [1] -0.05% | [2] -5.6% | [3] -8.35% | [4] 13.2% | [5] -5.85% | [6] -3.4%

CC(=O)C(C(c1ccccc1)N1CCOCC1)N1CCOCC1 (configuration not stated)
inactive: [1] 12.1% | [2] -0.8% | [3] -24% | [4] 1.15% | [5] -23.2% | [6] 6.25%

O=C(C(CO)c1ccccc1)N1CCOCC1 (configuration not stated)
inactive: [1] -10.3% | [2] -15.4% | [3] -3.45% | [4] -23.4% | [5] 4.35% | [6] 2.55%

CN(C)C=Nc1ccn(C2CC(F)C(CO)O2)c(=O)n1 (configuration not stated)
inactive: [1] 4.55% | [2] 13.2% | [3] -22.4% | [4] -7.85% | [5] 8.8% | [6] 13%

COc1ccc2c3c([nH]c2c1)C1CC2C(CC(O)C(OC)C2C(=O)O)CN1CC3 (configuration not stated)
inactive: [1] -6.35% | [2] -23.7% | [3] -1.75% | [4] 15.2% | [5] 0.15% | [6] -4.9%

CC(CC(=O)Nc1ccc(NC(=O)CC(C)N=NC(N)=S)cc1)N=NC(N)=S (configuration not stated)
inactive: [1] 30.6% | [2] 3.95% | [3] -5.35% | [4] -27.2% | [5] 1.75% | [6] 14%

CC1=NOC(=O)/C1=C/c1ccccc1C
inactive: [1] 51.2% | [2] 2.55% | [3] 27.9% | [4] 8.15% | [5] 17.4% | [6] 36.9%

CCN(CC)CCOC(=O)CCC(C)=O
inactive: [1] 6.35% | [2] -31.5% | [3] -7.65% | [4] 0.8% | [5] -9.1% | [6] 7.45%

CC1(C)N=C(Oc2ccccc2)n2nccc2N1
inactive: [1] -12.6% | [2] -15.6% | [3] -14.6% | [4] 2.55% | [5] -18.3% | [6] -29.6%

OCc1ccncc1
inactive: [1] -5.85% | [2] -13.2% | [3] -9.65% | [4] -47.4% | [5] 10.4% | [6] -2.05%

COc1ccc2cc1Oc1ccc(cc1)CC1c3c(cc(OC)c4c3Oc3cc5c(cc3O4)CCNC5C2)CCN1C (configuration not stated)
inactive: [1] -15.9% | [2] -31.6% | [3] -12.2% | [4] -1.1% | [5] -38.8% | [6] -25.1%

O=C(c1ccccc1)C1N=NN(Cc2ccccc2[N+](=O)[O-])C1C(=O)c1ccccc1 (configuration not stated)
inactive: [1] -6.75% | [2] -30.9% | [3] -25.1% | [4] -57.5% | [5] -1.45% | [6] -0.65%

CN1CNc2nc(N)n(C)c(=O)c2C1
inactive: [1] 11.2% | [2] -4.7% | [3] 11.4% | [4] 11.8% | [5] -6.5% | [6] 8.2%

O=C(O)C/C(=C\c1ccccc1)C(=O)O
inactive: [1] -3.15% | [2] -25.9% | [3] -17.4% | [4] 4% | [5] -24.2% | [6] -30.9%

CC1(C)NN=C([N+](=O)[O-])C1c1ccccc1 (configuration not stated)
inactive: [1] 5.95% | [2] 10.7% | [3] 7.2% | [4] -14.4% | [5] -11% | [6] 6.65%

C[n+]1ccc(Nc2ccc(NC(=O)c3ccc(N)cc3)cc2)cc1
inactive: [1] 12.9% | [2] 20.4% | [3] 8.6% | [4] -5.05% | [5] 6.25% | [6] 17.4%

c1ccc(-c2cc3nncc(-c4ccccc4)n3n2)cc1
inactive: [1] -14.9% | [2] -9.95% | [3] -7.65% | [4] 13.9% | [5] 13.3% | [6] 3.55%

CC(O)(c1ccc(OCCC[N+](C)(C)C)cc1)C(C)(O)c1ccc(OCCC[N+](C)(C)C)cc1 (configuration not stated)
inactive: [1] -25.5% | [2] -17.1% | [3] -39% | [4] 12.9% | [5] -16.9% | [6] -27.6%

CC(=O)/C=C(O)/C=C/c1ccccc1
inactive: [1] -0.9% | [2] 5.45% | [3] -12.9% | [4] 9.15% | [5] 14.9% | [6] 12.9%

CCCCCCCCOC(=O)C1(O)CCCCC1
inactive: [1] 14.6% | [2] 28.4% | [3] 16.1% | [4] 4.2% | [5] 17.6% | [6] 36.1%

CCCN(CCC)NC(=O)c1ccc(N=NN(C)C)cc1
inactive: [1] 0.15% | [2] 32.8% | [3] 8.4% | [4] -5.3% | [5] 39.9% | [6] 21%

C/C(=C/C(=O)O)CC/C=C(/C)C(=O)O
inactive: [1] -0.15% | [2] -5.1% | [3] -1.25% | [4] 21.4% | [5] 22.1% | [6] 4.9%

COc1ccc(OC)c2c(=O)cc(C)oc12
inactive: [1] -15.7% | [2] -7.8% | [3] -16.3% | [4] -3.4% | [5] -7.65% | [6] -10.4%

NC(=O)CN(CC(N)=O)C(N)=O
inactive: [1] -14.6% | [2] -18% | [3] -20.2% | [4] 5.15% | [5] -10.3% | [6] -23.6%

c1ccc(COC2COC(c3ccccc3)OC2)cc1 (configuration not stated)
inactive: [1] 5.95% | [2] -35% | [3] 0.7% | [4] 16.9% | [5] 7.45% | [6] 3.15%

CCCCC/C(C)=C\CBr
inactive: [1] -7.65% | [2] -2.65% | [3] -7.1% | [4] -22.9% | [5] -10.6% | [6] -3%

Reference: PubChem BioAssay (NCI)
